# C diff growth: C. difficile growth inhibition | Clostridium difficile clinical isolate growth, OD600, 24 h; hits give low values | growth activity, negative = inhibition, % at 16 µg/mL (by protocol) | 86,000 compounds, 0.25% hits | AID 1259249;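 active = mean growth activity at or below -80% and every replicate also at or below -80%; inconclusive = mean at or below -80% but some replicate above -80%; inactive = mean growth activity above -80%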
# T cruzi growth: inhibitors of T. cruzi proliferation; inhibition, % at 8.34 µM; T. cruzi beta-gal in NIH3T3, GalScreen luminescence, 90 h; 77,000 compounds, 5.9% hits;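 active = mean inhibition above about 93%, with at least 55% of replicates each passing it, limit read from the data, passing the limit was not always enough; inconclusive = only one of those two conditions holds; inactive = neither condition holds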
# Pf Dd2 growth: P. falciparum Dd2 growth inhibition. 94,000 compounds, 2.3% hits. AID 1159554. SYBR Green, 72 h; hits give low values. activity change, % at 10 µM; in the data active = activity change below about -80%; inconclusive = no clear call, values can overlap the other calls
# Hits are given with their value; 0 = inactive; ? = inconclusive; - = not tested or not shown. Compounds with a hit are over-represented: about 6.8% of the library has one in this group of screens.
SMILES,C diff growth,T cruzi growth,Pf Dd2 growth
Cc1ccccc1S(=O)(=O)N(C)C[C@@H]1OCc2cnnn2CCCC(=O)N([C@H](C)CO)C[C@H]1C,0,0,0
O=C(C[C@@H]1CC[C@@H]2[C@H](COC[C@H](O)CN2Cc2cccc(C(F)(F)F)c2)O1)NCc1ccc(Cl)cc1,0,0,0
CN(C)C(=O)[C@@H]1[C@@H](CO)[C@@H]2Cn3c(ccc(C4=CCCCC4)c3=O)[C@@H]2N1CC1CC1,0,0,0
COc1ccc(S(=O)(=O)N(C)C[C@@H]2OCCCC[C@@H](C)Oc3ccc(NC(=O)Nc4ccc(C(F)(F)F)cc4)cc3C(=O)N([C@H](C)CO)C[C@@H]2C)cc1,0,0,-84
O=S(=O)(N[C@H]1CC[C@@H](CCn2cc(C3(O)CCCC3)nn2)O[C@H]1CO)c1ccc(F)cc1,0,0,0
C[C@@H]1CN([C@@H](C)CO)C(=O)c2cc(NC(=O)CCCN(C)C)ccc2O[C@@H](C)CCCCO[C@@H]1CN(C)Cc1ccc(C(F)(F)F)cc1,0,0,0
C[C@@H]1CN([C@@H](C)CO)C(=O)c2c(c3ccccc3n2C)-c2ccccc2CO[C@H]1CN(C)Cc1cccc(C(=O)Nc2ccccc2N)c1,0,-,-89
C[C@H](CO)N1C[C@H](C)[C@H](CN(C)C)Oc2cc(C#Cc3ccccn3)ccc2S1(=O)=O,0,-,0
CCNC(=O)[C@@H]1[C@@H](CO)[C@@H]2Cn3c(ccc(C4=CCCCC4)c3=O)[C@@H]2N1Cc1ccc2c(c1)OCO2,0,-,0
C[C@@H]1CN([C@@H](C)CO)C(=O)c2cc(C#CCc3ccccc3)cnc2O[C@@H]1CN(C)C(=O)C1CC1,-,0,0
CC=Cc1ccc2n(c1=O)C[C@@H]1[C@@H](CO)[C@H](C(=O)NCCC)[C@H]2N1S(=O)(=O)c1cn(C)cn1 (mixture of isomers),0,0,0
COc1ccccc1-c1ccc2c(c1)[C@@H]1[C@@H](CCN1C(=O)C1CCCCC1)[C@@H](CO)N2,0,0,-85
COc1ccc(C#Cc2ccc3c(c2)[C@@H]2[C@@H](CCN2C(=O)C2CCCC2)[C@@H](CO)N3)cc1,0,-,?
CN1C(=O)c2cc(NC(=O)c3cccs3)ccc2OC[C@H]2O[C@H](CC(=O)N3CCCCC3)CC[C@H]21,0,0,0
COc1ccc2c3c([nH]c2c1)[C@@H](CO)N(CC1CC1)CC31CN(C(=O)c2ccccc2)C1,0,-,-84.6
OC[C@@H]1[C@H](c2ccc(-c3ccc(F)cc3)cc2)[C@H](CNC2CCCC2)N1CCC(F)(F)F,0,-,-89
C[C@@H]1CCCCO[C@H](CN(C)C(=O)Nc2ccc(C(F)(F)F)cc2)[C@H](C)CN([C@H](C)CO)C(=O)c2cc(NC(=O)Nc3ccc(F)cc3)ccc2O1,0,117,-81
C/C=C/c1ccc([C@H]2[C@@H](CO)N(C(=O)CC)[C@@H]2CNCC2CCCCC2)cc1,0,-,-85
N#C[C@H]1[C@H](c2ccc(C#CC3CCCC3)cc2)[C@H](CO)N1S(=O)(=O)c1ccccc1,0,0,0
O=C(N[C@H]1CC[C@H](CC(=O)N2CCN(c3ccccc3)CC2)O[C@@H]1CO)c1ccncc1,0,0,0
CN(C)C(=O)C[C@H]1CC[C@@H]2[C@H](COc3ccc(NC(=O)Nc4cccc(Cl)c4)cc3C(=O)N2C)O1,0,0,0
COc1ccc(S(=O)(=O)Nc2ccc3c(c2)CC(=O)N([C@@H](C)CO)C[C@H](C)[C@H](CN(C)S(=O)(=O)c2ccc(OC)cc2)O3)cc1,0,0,-86
Cc1ccc(S(=O)(=O)N2C[C@@H](O)COC[C@@H]3O[C@@H](CC(=O)NCc4ccc(Cl)c(Cl)c4)CC[C@H]32)cc1,-,0,0
C[C@@H]1CN([C@H](C)CO)C(=O)c2cccc(NS(=O)(=O)c3cn(C)cn3)c2O[C@@H]1CN(C)C(=O)Nc1ccc(C(F)(F)F)cc1,0,0,0
Cc1noc(C)c1NC(=O)Nc1ccc2c(c1)C(=O)N([C@H](C)CO)C[C@@H](C)[C@@H](CN(C)C(=O)NC1CCCCC1)O2,0,0,0
SMILES,C diff growth,T cruzi growth,Pf Dd2 growth
COc1cccc(NC(=O)N[C@H]2C=C[C@H](CC(=O)Nc3ccccc3)O[C@@H]2CO)c1,0,-,0
CN1c2ccc(-c3ccccc3)cc2[C@@H]2[C@@H](CCN2C(=O)Nc2ccccc2F)[C@@H]1CO,0,0,0
COCC(=O)Nc1ccc2c(c1)C(=O)N(C)C[C@@H](OC)[C@H](C)CN(Cc1cc(F)ccc1F)[C@H](C)CO2,-,0,0
C[C@H](CO)N1C[C@H](C)[C@@H](CN(C)Cc2ccc(-c3ccccc3)cc2)Oc2ccc(NC(=O)Nc3ccc(C(F)(F)F)cc3)cc2C1=O,0,?,-85
CN1C(=O)c2cc(NS(=O)(=O)c3cccc(F)c3)ccc2OC[C@H]2O[C@H](CC(=O)N3CCc4ccccc4C3)CC[C@H]21,0,0,0
N#C[C@H]1[C@H](c2ccc(C#Cc3ccccc3F)cc2)[C@H](CO)N1C(=O)c1cccnc1,0,0,-87
C[C@H](O)C#Cc1ccc2c(c1)O[C@H](CN(C)Cc1ccccc1)[C@@H](C)CN([C@@H](C)CO)S2(=O)=O,0,0,0
CO[C@H]1CN(C)C(=O)c2ccc(NC(=O)Nc3cc(Cl)cc(Cl)c3)cc2OC[C@H](C)NC[C@H]1C,-96,0,-89
COc1cccc(-c2ccc3c(c2)[C@H]2[C@H](CCN2C(=O)C2CCCCC2)[C@@H](CO)N3)c1,0,-,-88
C[C@@H]1CCCCO[C@H](CN(C)S(=O)(=O)c2ccc(F)cc2)[C@H](C)CN([C@@H](C)CO)C(=O)c2cc(NC(=O)Nc3ccc(C(F)(F)F)cc3)ccc2O1,-,0,-86
CO[C@@H]1CN(C)C(=O)c2ccc(NC(=O)c3ccc(Oc4ccccc4)cc3)cc2OC[C@@H](C)NC[C@@H]1C,0,-,0
C[C@@H]1CCCCO[C@H](CN(C)C(=O)Nc2ccc(C(F)(F)F)cc2)[C@@H](C)CN([C@@H](C)CO)C(=O)c2cc(NS(=O)(=O)c3ccc(Cl)cc3)ccc2O1,0,0,-84
COCC#Cc1ccc2c(c1)O[C@H](CN(C)Cc1cccnc1)[C@@H](C)CN([C@H](C)CO)S2(=O)=O,0,0,0
COCC(=O)Nc1ccc2c(c1)[C@@H]1C[C@H](CC(=O)NCCN3CCCCC3)O[C@@H](CO)[C@@H]1O2,0,0,0
C[C@@H]1CN([C@H](C)CO)C(=O)c2cccc(NC(=O)Nc3ccc(C(F)(F)F)cc3)c2O[C@@H]1CN(C)C(=O)Nc1ccc(C(F)(F)F)cc1,0,0,0
CO[C@@H]1CN(C)C(=O)c2ccc(NC(=O)c3nc4ccccc4s3)cc2OC[C@@H](C)N(Cc2ccccc2)C[C@H]1C,-,-,-96
O=S(=O)(c1cccs1)N1CCCCN2[C@@H](CO)[C@@H](c3ccc(Br)cc3)[C@@H]2C1,0,0,0
